A word on the AC50: it is the concentration giving half of the maximal activity seen.

This passage reports outcome and AC50 results from PubChem BioAssay (EPA / NIEHS).

Inconclusive results are not listed. Calls of active or inactive are those of the source. Rule for the calls, unless noted: active = hit-call score of the fitted dose curve at least 0.9, where 1 is the maximum; inactive = score below 0.9.

Experiment [1] can be described thus: ATG_TCF_b_cat_CIS: Attagene CIS-FACTORIAL HepG2 Assay for human T-Cell-Factor with beta-catenin (TCF/b-cat) (AID 2282965). To be noted: HepG2 TCF/beta-catenin cis-reporter transcription, actives raise or lower the signal. The gist of the method:
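Endogenous transcription factor activity is captured through cis-promoter reporter constructs transiently introduced into human HepG2 liver cells. Induced reporter mRNA is measured after 24 h and fitted bidirectionally relative to DMSO.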

Experiment [2] can be described thus: ATG_TGFb_CIS: Attagene CIS-FACTORIAL HepG2 Assay for human Transforming Growth Factor (TGF) (AID 2282967). To be noted: HepG2 Attagene CIS TGFb reporter, mRNA transcription; actives raise or lower the signal. The gist of the method:
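Liver HepG2 line, cis-factorial reporter panel, 24 h dosing. Quantitation: RT-PCR products labeled with 6-FAM, cut with HpaI, resolved by capillary electrophoresis; DMSO-referenced bidirectional analysis.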

Experiment [3] can be described thus: ATG_VDRE_CIS: Attagene CIS-FACTORIAL HepG2 Assay for human Vitamin D Receptor Element (VDRE) (AID 2282968). To be noted: HepG2 VDRE cis-reporter transcription, actives raise or lower the signal. A digest of the protocol:
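In transiently transfected HepG2 liver cells, gain or loss of reporter mRNA after 24 h exposure is scored relative to DMSO, using fluorescence detection by capillary electrophoresis of RT-PCR products.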

The target of experiment [4] is Nuclear receptor subfamily 1 group I member 3 (Homo sapiens) (UniProt Q14994). In words: ATG_CAR_TRANS: Attagene TRANS-FACTORIAL HepG2 Assay for human Constitutive Androstane Receptor (CAR) (AID 2282969; active = hit-call score of the fitted dose curve at least 0.9, where 1 is the maximum;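 note: activators raise reporter mRNA above DMSO so AC50 marks induction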). As to conditions: HepG2 Attagene TRANS-FACTORIAL CAR reporter. A digest of the protocol: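 Readout is reporter mRNA induction, quantified by fluorescent primer extension and capillary electrophoresis after RT-PCR. Cells were HepG2 transiently carrying chimeric NR-Gal4 constructs with GAL4-UAS reporters, treated for 24 h; activity scored upward from DMSO.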
Nuclear receptor subfamily 1 group I member 3 (Homo sapiens), sequence (Q14994 whole entry, looked up, the tested form may be a part): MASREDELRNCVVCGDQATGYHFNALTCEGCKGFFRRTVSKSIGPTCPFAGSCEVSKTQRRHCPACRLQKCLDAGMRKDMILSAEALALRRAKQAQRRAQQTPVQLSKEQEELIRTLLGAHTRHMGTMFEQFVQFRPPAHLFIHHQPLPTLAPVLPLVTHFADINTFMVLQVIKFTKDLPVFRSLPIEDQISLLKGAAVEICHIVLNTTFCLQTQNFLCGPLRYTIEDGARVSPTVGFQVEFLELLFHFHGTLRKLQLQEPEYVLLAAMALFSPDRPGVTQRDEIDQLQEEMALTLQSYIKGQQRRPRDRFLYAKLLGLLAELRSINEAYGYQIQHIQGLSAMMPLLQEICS

The target of experiment [5] is X-box-binding protein 1 (Homo sapiens) (UniProt P17861). In words: ATG_Xbp1_CIS: Attagene CIS-FACTORIAL HepG2 Assay for human X-box Binding Protein 1 (XBP1) (AID 2282972). As to conditions: HepG2 XBP1 cis-element reporter, Attagene multiplex; actives raise or lower the signal. A digest of the protocol:
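Fluorescence-labelled cDNA fragments from reporter transcripts, separated by capillary electrophoresis, give the signal. Source: HepG2 cells transfected with promoter-driven reporter units, harvested 24 h post-dose. DMSO served as reference for bidirectional curve fitting.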

The nature of experiment [6]: ATG_GAL4_TRANS: Attagene TRANS-FACTORIAL HepG2 Assay for GAL4 (Internal Marker) (AID 2282976; active = hit-call score of the fitted dose curve at least 0.9, where 1 is the maximum). To be noted: HepG2 Attagene TRANS GAL4 internal marker reporter. A digest of the protocol: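 Background-control readout: GAL4-UAS reporter transcript in transiently transfected HepG2 cells after 24 h compound exposure. Measured by RT-PCR, 6-FAM primer extension, HpaI digest and capillary electrophoresis; gain-of-signal fit versus DMSO.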

For experiment [7], the target named is Estrogen-related receptor gamma (Homo sapiens) (UniProt P62508). In words: ATG_ERRg_TRANS: Attagene TRANS-FACTORIAL HepG2 Assay for human Estrogen-Related Receptor gamma (ERRg) (AID 2282977; active = hit-call score of the fitted dose curve at least 0.9, where 1 is the maximum;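 note: hits increase reporter signal over DMSO so potencies reflect activators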). To be noted: HepG2 Attagene TRANS reporter, ERRg transactivation. The gist of the method: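 HepG2 cells transiently transfected with multiplexed GAL4-UAS reporter units and chimeric NR-Gal4 constructs were exposed to test chemicals for 24 h. Reporter mRNA was measured by RT-PCR, 6-FAM primer extension, HpaI digestion and capillary electrophoresis; gain-of-signal versus DMSO.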
Estrogen-related receptor gamma (Homo sapiens), sequence (P62508 whole entry, looked up, the tested form may be a part): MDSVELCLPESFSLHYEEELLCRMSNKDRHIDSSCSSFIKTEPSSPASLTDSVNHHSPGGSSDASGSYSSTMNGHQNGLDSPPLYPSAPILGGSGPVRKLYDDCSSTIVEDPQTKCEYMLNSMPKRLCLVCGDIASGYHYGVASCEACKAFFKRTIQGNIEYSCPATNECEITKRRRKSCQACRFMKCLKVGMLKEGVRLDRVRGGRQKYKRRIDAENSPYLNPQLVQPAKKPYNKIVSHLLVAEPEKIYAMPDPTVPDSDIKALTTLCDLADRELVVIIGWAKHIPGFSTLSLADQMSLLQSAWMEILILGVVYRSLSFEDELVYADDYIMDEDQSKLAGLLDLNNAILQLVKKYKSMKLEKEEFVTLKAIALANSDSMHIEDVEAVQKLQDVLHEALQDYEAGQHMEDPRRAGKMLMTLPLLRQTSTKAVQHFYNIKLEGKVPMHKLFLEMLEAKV

Experiment [8] is described as follows: ATG_TAL_CIS: Attagene CIS-FACTORIAL HepG2 Assay for human TAL Basal Promoter (AID 2282966).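 Note: background control endpoint measuring basal TAL promoter reporter mRNA not a specific factor.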 To be noted: HepG2 Attagene cis-factorial TAL promoter reporter; actives raise or lower the signal. A digest of the protocol: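 HepG2 cells transiently transfected with multiplexed cis-promoter reporter units, dosed 24 h. Reporter mRNA quantified by RT-PCR, 6-FAM labelling, HpaI digestion and capillary electrophoresis; TAL basal promoter serves as background control, fitted bidirectionally versus DMSO.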

For experiment [9], the target named is Estrogen receptor (Homo sapiens) (UniProt P03372). In words: ATG_ERa_TRANS: Attagene TRANS-FACTORIAL HepG2 Assay for human Estrogen Receptor alpha (ERa) (AID 2282970; active = hit-call score of the fitted dose curve at least 0.9, where 1 is the maximum). As to conditions: HepG2 Attagene TRANS ERa GAL4 reporter, mRNA. The gist of the method: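 HepG2 cells transiently transfected with multiplexed GAL4-UAS reporter units read out chimeric NR-Gal4 activity. After 24 h compound exposure, reporter mRNA was quantified by RT-PCR, 6-FAM labeling, HpaI digestion and capillary electrophoresis, relative to DMSO.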
Estrogen receptor (Homo sapiens), sequence (P03372 whole entry, looked up, the tested form may be a part): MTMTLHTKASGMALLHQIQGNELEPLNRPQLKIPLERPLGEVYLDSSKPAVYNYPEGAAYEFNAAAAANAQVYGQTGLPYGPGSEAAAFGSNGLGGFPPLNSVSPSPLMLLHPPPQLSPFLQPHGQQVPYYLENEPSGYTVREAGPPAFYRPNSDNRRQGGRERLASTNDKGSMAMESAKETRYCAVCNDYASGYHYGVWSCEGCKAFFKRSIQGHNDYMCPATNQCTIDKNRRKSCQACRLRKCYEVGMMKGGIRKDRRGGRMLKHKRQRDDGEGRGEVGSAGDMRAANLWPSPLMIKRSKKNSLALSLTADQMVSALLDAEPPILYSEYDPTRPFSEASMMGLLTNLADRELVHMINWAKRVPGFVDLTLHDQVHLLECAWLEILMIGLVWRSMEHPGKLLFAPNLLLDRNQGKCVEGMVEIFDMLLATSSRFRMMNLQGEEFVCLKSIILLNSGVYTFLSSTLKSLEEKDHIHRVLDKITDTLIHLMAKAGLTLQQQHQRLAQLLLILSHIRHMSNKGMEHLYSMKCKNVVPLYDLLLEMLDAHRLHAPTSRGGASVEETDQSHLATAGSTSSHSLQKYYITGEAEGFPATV

The nature of experiment [10]: ATG_M_19_TRANS: Attagene TRANS-FACTORIAL HepG2 Assay for M19 Transcription Factor (Internal Marker) (AID 2282974; active = hit-call score of the fitted dose curve at least 0.9, where 1 is the maximum). To be noted: HepG2 Attagene TRANS-FACTORIAL M19 internal marker reporter. The gist of the method: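 HepG2 transiently transfected with GAL4-UAS multiplex reporter constructs, exposed 24 h; reporter RNA quantified by RT-PCR, 6-FAM labeling, HpaI digestion and capillary electrophoresis; internal background marker fitted upward versus DMSO.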

X-box-binding protein 1 (Homo sapiens), sequence (P17861 whole entry, looked up, the tested form may be a part): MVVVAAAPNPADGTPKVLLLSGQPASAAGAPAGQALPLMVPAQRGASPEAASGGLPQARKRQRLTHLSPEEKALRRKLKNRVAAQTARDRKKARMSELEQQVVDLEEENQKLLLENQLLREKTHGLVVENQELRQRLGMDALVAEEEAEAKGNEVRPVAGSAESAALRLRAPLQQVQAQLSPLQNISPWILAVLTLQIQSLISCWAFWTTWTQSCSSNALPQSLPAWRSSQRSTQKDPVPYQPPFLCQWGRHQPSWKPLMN

Take `Cc1ccc(C(C)C)c(O)c1`: the compound was classed as inactive in experiment [1], in [2], in experiment [3], in experiment [4], in experiment [5] and in [6]. Besides, the call in [7] was inactive.

`CC(=O)OC/C=C(\C)CCC=C(C)C`: the outcome in [1], in [8], in experiment [2] and in experiment [5] was inactive.

`FC(F)(F)C(F)(F)C(F)(F)C(F)(F)C(F)(F)C(F)(F)CCI`: the compound was called inactive in experiment [1], in experiment [2], in [3], in [4], in experiment [9] and in experiment [5].

In the case of `CCCCCCCCCCCCCCCC`, the call in experiment [1], in experiment [8], in experiment [2], in [5] and in [7] was inactive.

With `Cc1ccc(C)c(O)c1C`, the compound was classed as inactive in experiment [1], in [2], in experiment [3], in [4], in experiment [9] and in experiment [5].

Turning to `O=C(OCCCCCOC(=O)c1ccccc1)c1ccccc1`, the compound was classed as inactive in [1], in experiment [8], in experiment [2], in experiment [4], in [5] and in experiment [6].

In the case of `CCCCC(CC)COC(=O)CC(C(=O)OCC(CC)CCCC)S(=O)(=O)O` (centres undefined), the call in [1], in [2], in [3], in [4], in [5] and in experiment [6] was inactive.

In the case of `Cc1cccc(C)c1O`, the outcome in experiment [1], in experiment [8], in [2], in [3], in experiment [5] and in [10] was inactive. For the same compound, the compound was called inactive in experiment [6] and in experiment [7].

As for `CC1=C(/C=C/C(C)=C/C=C/C(C)=C/CO)C(C)(C)CCC1`, the AC50 is 25.9 µM (active) in experiment [1] and 1.85 µM (active) in [3]. Besides, the compound was called inactive in experiment [8], in [2], in experiment [5] and in experiment [6].

Consider `Cc1ccc(N(C)C)cc1`, for which the call in experiment [1], in experiment [2], in [3], in [9] and in experiment [5] was inactive.

On to `CCCCCCCCCCC`, for which the compound was classed as inactive in [1], in experiment [8], in experiment [2], in experiment [5] and in [6].

For `O=C(O)Cc1ccccc1Nc1c(Cl)cccc1Cl`, the concentration at half-maximal activity (AC50) in experiment [1] was 40.6 µM (active); in experiment [3], 16.2 µM (active). Further, the outcome in experiment [8], in [2], in [5], in experiment [10] and in experiment [6] was inactive.

Regarding `CC=Cc1ccc(O)c(OC)c1`, the compound was classed as inactive in [1], in experiment [8], in [2], in experiment [5] and in experiment [6].

In the case of `CN[C@H]1CC[C@@H](c2ccc(Cl)c(Cl)c2)c2ccc(S(N)(=O)=O)cc21`, the compound was called inactive in experiment [1], in experiment [2], in [3], in experiment [4], in [5] and in experiment [6]. Also, in experiment [7], the compound was classed as inactive.

`CC(=O)C(C)=CC1C(C)=CCCC1(C)C` (centres undefined): the compound was classed as inactive in [1], in [8], in [2], in [5] and in experiment [6].

As for `CCCCCC(=O)O`, the result in [1], in experiment [8], in experiment [2], in experiment [3], in experiment [5] and in [10] was inactive. Moreover, the compound was called inactive in [7].

`CCCCOC(=O)CCCCCCCCC(=O)OCCCC`: the concentration at half-maximal activity (AC50) in [1] is 146 µM (active). Besides, the compound was called inactive in experiment [8], in experiment [2], in [3], in experiment [5] and in experiment [6].

As to `Cc1ccc2ncccc2c1`, the compound was classed as inactive in [1], in [8], in experiment [2], in experiment [5] and in experiment [7].

For the compound `Oc1ccc2c(c1)OC[C@@H](N1CCC(O)(c3ccc(F)cc3)CC1)[C@H]2O`, the result in experiment [1], in [4] and in experiment [5] was inactive. Further, the values for the half-maximal activity concentration (AC50) in [2] and in experiment [3] were 64.6 µM (active) and 30.1 µM (active), respectively.

In the case of `O=C(O)CCCCC(=O)O`, the outcome in [1], in experiment [2], in experiment [3] and in [5] was inactive.

Take `COc1ccc2c(c1)c(CC(=O)O)c(C)n2C(=O)c1ccc(Cl)cc1`: the compound was classed as inactive in [1], in experiment [2], in experiment [3], in experiment [5] and in experiment [10].

Take `C=CCc1ccc(O)c(OC)c1`: the concentration at half-maximal activity (AC50) in experiment [1] is 176 µM (active). For the same compound, the result in experiment [2], in [5] and in experiment [7] was inactive.

With `CCOC(=O)C(C)(C)Oc1ccc(Cl)cc1`, the outcome in [1], in [2], in experiment [3], in [5] and in experiment [6] was inactive.
